CDK5 p35 inh: inhibitors of human CDK5/p35 kinase, primary screen, biochemical, single concentration | Cyclin-dependent kinase 5 (Homo sapiens) + Cyclin-dependent kinase 5 activator 1 (Homo … | inhibition, % at 10 µM | 0.01% of 330,000 active | AID 488839, 2010 | Recombinant CDK5/p35, ADP-Glo luminescence, 60 min;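 active means highest replicate inhibition of at least 50% and at least 75% of replicates reaching 50%; inconclusive means only one of the two criteria met; inactive means both criteria failed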;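 further: plate controls were DMSO neutral control for no effect and GW8510 at 10 µM for full effect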
Rtt109 Vps75: inhibitors of C. albicans Rtt109/Vps75 HAT, primary screen, biochemical, ThioGlo CoA-SH fluorescence, plate reader; AID 540336, 2011; inhibition, % at 34.9 µM; purified Rtt109/Vps75, 4 h; Histone acetyltransferase RTT109 (Candida albicans (strain SC5314 / ATCC MYA-2876)), …; 0.16% of 330,000 active;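 active means inhibition of at least 50% in every replicate; inconclusive means best replicate reaches 50% inhibition but some replicates fall short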
Target sequence (Q5AAJ8 whole entry, looked up): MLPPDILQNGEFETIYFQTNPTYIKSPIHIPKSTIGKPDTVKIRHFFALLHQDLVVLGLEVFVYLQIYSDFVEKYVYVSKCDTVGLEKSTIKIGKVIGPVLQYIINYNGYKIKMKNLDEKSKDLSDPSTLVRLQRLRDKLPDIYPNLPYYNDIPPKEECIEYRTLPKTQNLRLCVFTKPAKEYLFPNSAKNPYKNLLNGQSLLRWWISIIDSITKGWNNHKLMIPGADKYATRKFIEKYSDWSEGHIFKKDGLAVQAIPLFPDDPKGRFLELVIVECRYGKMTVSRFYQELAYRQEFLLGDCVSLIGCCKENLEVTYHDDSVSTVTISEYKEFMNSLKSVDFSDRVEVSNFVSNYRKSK
esBAF inh: Bmi1 luciferase reporter increase in mESCs, primary screen, esBAF inhibitor project, mouse ES cells, Bmi1 luciferase knock-in, single point. 24 h; 100% = twice the neutral-well signal. reporter increase, % at 12.5 µM. AID 602393, 2012. 2% of 350,000 active; in the data active means activation above about 40%; inconclusive means no clear call, values can overlap the other calls;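 further: 0% = median of the plate's neutral control wells and 100% = double that signal; a rise in the Bmi1 reporter signal indicates esBAF inhibition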
SMARCA2 act: SMARCA2 (BRM) function activators, primary screen, cell-based, luminescence, high throughput. MG213 cells, MMTV-luciferase reporter, dexamethasone, overnight. activation, % at 9.1 µM. 1% of 370,000 active; in the data active means activation above about 7.8%;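 further: 0% = vehicle wells and 100% = reference activator wells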
dFosB act: activators of delta FosB homodimer, primary screen, biochemical, fluorescence polarization, TAMRA-CDK5 oligo, single point; Protein FosB (Mus musculus), P13346; purified delta FosB; percent of positive-control signal above neutral wells; activation, % at 25 µM; 0.99% of 340,000 active; AID 493131, 2011;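 active means mean activation above about 17%, with every replicate also reaching it, limit read from the data, passing the limit was not always enough; inconclusive means only one of the two conditions met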
Dyrk1A ADPGlo: rat Dyrk1A kinase inhibitors, primary screen, biochemical, single point, plate reader | Dual specificity tyrosine-phosphorylation-regulated kinase 1A (Rattus norvegicus), Q63470 | inhibition, % at 12.5 µM | ADP-Glo luminescence, NFATc1 peptide | 0.43% of 310,000 active; in the data active means inhibition above about 50%;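 further: plate controls were vehicle with enzyme for no effect and no enzyme for full effect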
Numbers without * were called inactive; ? = inconclusive; / = not tested or not shown. An excerpt weighted towards active compounds, which were near 3.2% of everything screened.

SMILES | CDK5 p35 inh | Rtt109 Vps75 | esBAF inh | SMARCA2 act | dFosB act | Dyrk1A ADPGlo
O=C(Nc1nnc(-c2ccco2)s1)C1CCCCC1 | -6 | 3 | 77* | 2 | -1 | -5
O=C(Nc1cccc(Cl)c1)Nc1ccc2nccnc2c1 | 0 | 4 | 97* | 6 | -19 | 4
CC(=O)c1cccc(NC(=S)NC(=O)c2ccc(Br)cc2)c1 | 0 | 4 | / | 1 | 8 | 1
Cc1csc(NC(=O)c2cnccn2)n1 | 3 | -4 | 22 | 1 | 4 | 10
COc1ccc(CN2C[C@@H](C)[C@H](OC)CN(C)C(=O)c3ccc(NC(=O)c4nc5ccccc5s4)cc3OC[C@H]2C)cc1 | / | / | 64* | / | / | /
CCCCn1cnc2c(sc3nc4c(cc32)CSC(C)(C)C4)c1=O | -1 | 49 | 47* | 4 | -35 | -3
CNC[C@@H]1Oc2ccc(NC(=O)c3ccncc3)cc2C(=O)N([C@H](C)CO)C[C@H]1C | / | / | -3 | / | / | /
CCN(CC)CCn1c(SCC(=O)Nc2cccc(OC)c2)nc2c(sc3ccccc32)c1=O | 0 | 9 | / | 2 | ? | 4
O=C(C[C@H]1CC[C@@H](NC(=O)Nc2ccc3c(c2)OCO3)[C@@H](CO)O1)NCCCN1CCOCC1 | / | / | -4 | / | / | /
O=C(Nc1ccc2c(c1)[C@H]1C[C@H](CC(=O)N3CCOCC3)O[C@@H](CO)[C@H]1O2)C1CCC1 | / | / | -2 | / | / | /
CN(C)C(=O)[C@H]1[C@H](CO)[C@H]2Cn3c(ccc(-c4cccc(F)c4)c3=O)[C@@H]1N2CCc1ccccc1 | / | / | -5 | / | / | /
CCOc1ccc2[nH]c3c(=O)n(CCC4=CCCCC4)cnc3c2c1 | 1 | 1 | / | -4 | -7 | -8
Cc1ccc(/C=N/NC(=O)CNC(=O)c2cccs2)o1 | -2 | 29 | / | -2 | 6 | -2
O=C(c1ccco1)N1CCn2c1nc1ccccc12 | 0 | 13 | 46* | 4 | 2 | 2
Brc1ccc(-c2csc(-c3c[nH]c4ccccc34)n2)cc1 | 0 | -7 | 67* | 5 | 4 | 5
CCc1ccc(-c2c(C)sc(NC(C)=O)c2C(N)=O)cc1 | -1 | -3 | 0 | -3 | -11 | -4
CCOCc1nnc(NC(=O)c2ccc(OC)cc2)s1 | 1 | -2 | 53* | -2 | 4 | 4
CC(C)COC(=O)c1ccc(NC(=O)C2C3CCC(C3)C2C(=O)O)cc1 (stereo unspecified) | 0 | 25 | 58* | 6 | 0 | 4
Cc1oc(-c2ccc(-c3ccccc3)cc2)nc1CN(CCO)C(C)C | 0 | -1 | 60* | 0 | -8 | 14
CC(=O)Nc1ccc(OCc2cccc([N+](=O)[O-])c2)cc1 | 1 | 58* | / | 2 | 2 | -2
Cc1ccc(S(=O)(=O)N[C@@H]2CC[C@@H](CC(=O)NCCCN(C)C)O[C@@H]2CO)cc1 | / | / | 0 | / | / | /
C#CCOCCOCCOCCNc1nc(N2CCN(C(=O)C(Cc3cc4ccccc4[nH]3)n3cc(C(N)C(C)CC)nn3)CC2)nc(N2CCN(C(=O)C(Cc3cc4ccccc4[nH]3)n3cc(C(N)C(C)CC)nn3)CC2)n1 (stereo unspecified) | 1 | 9 | -7 | / | ? | 6
O=S(=O)(c1cccs1)N1CCCc2ccccc21 | 1 | -10 | / | 3 | 1 | 4
C=CCSc1ncc(-c2ccccc2)cn1 | -5 | 0 | 50* | 6 | -8 | -4
COC(=O)c1ccc(CSc2nc(N)cc(N)n2)cc1 | 0 | -12 | 52* | 2 | -7 | -14
SMILES | CDK5 p35 inh | Rtt109 Vps75 | esBAF inh | SMARCA2 act | dFosB act | Dyrk1A ADPGlo
CCCn1nnc(NC(=O)c2ccc(-c3ccccc3)cc2)n1 | 0 | -11 | 41* | 1 | -9 | -2
O=C(Nc1ccc(CN2CCOCC2)cc1)c1ccccc1F | 0 | / | 26 | 2 | -1 | -4
Cc1ccc(C2NNC(=O)C2NC(=O)c2ccccc2)cc1 (stereo unspecified) | 0 | 12 | 51* | 5 | -12 | -5
Cc1ccc(-n2c(=O)c3ccc(C(=O)NCc4ccco4)cc3n(Cc3ccccc3C#N)c2=O)cc1 | -1 | 7 | / | -2 | 8 | -1
c1cc(-c2cc3nc(NC4CCCCC4)ccn3n2)ccc1OCCN1CCOCC1 | / | / | 50* | -2 | / | /
COc1ccc(S(=O)(=O)Nc2ccc3c(c2)C(=O)N([C@@H](C)CO)C[C@@H](C)[C@H](CN(C)Cc2ccc(C(F)(F)F)cc2)O3)cc1 | / | / | 2 | / | / | /
C[C@@H]1CN([C@@H](C)CO)S(=O)(=O)c2ccc(C#Cc3ccccc3)cc2O[C@@H]1CN(C)S(=O)(=O)c1cn(C)cn1 | / | / | 1 | / | / | /
COCCn1c(-c2ccccc2)nc2ccccc21 | 1 | 1 | 11 | 0 | -6 | -1
Cn1c(CN2CCOCC2)nnc1SCc1ccccc1 | 0 | 0 | -5 | -3 | -3 | -3
Oc1[nH]c2ccccc2c1N=Nc1nc(Nc2ccccc2)nc(N2CCOCC2)n1 | 1 | 3 | 15 | -2 | 47* | -4
CCCCCCC(=O)Nc1nc(C)c(-c2csc(Nc3ccc(Cl)cc3)n2)s1 | 1 | 0 | 0 | / | -5 | 57*
c1ccc(N2CCN(c3nc(NCc4ccco4)c4ccccc4n3)CC2)cc1 | 0 | 11 | -17 | 2 | 45* | -11
Cc1nnc(-c2ccccc2)o1 | 0 | -5 | 5 | -3 | -3 | 0
C[C@@H]1CCCCO[C@H](CN(C)C(=O)CCCN(C)C)[C@@H](C)CN([C@@H](C)CO)C(=O)c2cc(NC(=O)NC3CCCCC3)ccc2O1 | / | / | 2 | / | / | /
Cn1cnc2cc(NC(=O)COc3ccccc3)ccc21 | 0 | -24 | 43* | 4 | 2 | -6
c1ccc2c(COn3nnc4ccccc43)cccc2c1 | -4 | 4 | 56* | 5 | -16 | 14
O=C(Cn1nnc(-c2ccc(CN3CCOCC3)cc2)n1)N(c1ccccc1)c1ccccc1 | 1 | 2 | / | -2 | -10 | -1
Cc1cc(C=C(C#N)C#N)c(C)n1-c1ccccc1 | 0 | -5 | 46* | 0 | -4 | 3
CCCNC(=O)N(C)C[C@H]1Oc2cc(-c3ccc(C)cc3)ccc2S(=O)(=O)N([C@H](C)CO)C[C@H]1C | / | / | 3 | / | / | /
O=C(COc1ccccc1)N1CCc2ccccc21 | 0 | / | / | 0 | 0 | -2
COc1ccc(-c2ccc(=O)n(Cc3c(F)cccc3Cl)n2)cc1 | 1 | 12 | 23 | 1 | -15 | 5
COc1ccc2[nH]c3c(=O)n(/N=C/c4ccc(OC)c(CN5CCCC5)c4)c(C)nc3c2c1 | 5 | 13 | 5 | -4 | -5 | 31
